The panel holds about 83,000 compounds, 20% with a hit somewhere; the sample as a whole holds those more often.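 Note: values are percent growth. 100 is the growth of untreated cells, values between 100 and 0 indicate rising inhibition; between -100 and 0 indicates cell death.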 Values without a mark were called inactive. Activity calls are given as the source filed them. How the source made its calls: active means growth percent below 10; inactive means the rest.
Assays:
Experiment in all cases: NCI-60 one-dose screen, 48 h (100 = growth as untreated, 0 = no growth, -100 = all killed)
Conditions in all cases: 10 µM unless noted
SR leukemia = system: SR leukemia
RPMI-8226 leukemia = system: RPMI-8226 leukemia
OVCAR-8 ovarian = system: OVCAR-8 ovarian
OVCAR-5 ovarian = system: OVCAR-5 ovarian
OVCAR-4 ovarian = system: OVCAR-4 ovarian
SK-OV-3 ovarian = system: SK-OV-3 ovarian
IGROV1 ovarian = system: IGROV1 ovarian
OVCAR-3 ovarian = system: OVCAR-3 ovarian
HS 578T breast = system: HS 578T breast
NCI/ADR-RES ovarian = system: NCI/ADR-RES ovarian

Compound | growth (SR leukemia) | growth (RPMI-8226 leukemia) | growth (OVCAR-8 ovarian) | growth (OVCAR-5 ovarian) | growth (OVCAR-4 ovarian) | growth (SK-OV-3 ovarian) | growth (IGROV1 ovarian) | growth (OVCAR-3 ovarian) | growth (HS 578T breast) | growth (NCI/ADR-RES ovarian)
OCCn1cc(-c2nc(-c3c[nH]c4ncccc34)cs2)c2ccccc21 | 53.5% | 57.8% | 90.4% | 90.5% | 51.7% | 70.2% | 56.1% | 81.7% | 71.3% | 94.6%
Cn1cc(-c2ccc3nc(-c4ccc(CC(=O)ONc5cc(C(C)(C)C)on5)cc4)cnc3c2)cn1 | 15.5% | 45.2% | 33.7% | 66.1% | 35.4% | -17.1% (active) | 10.3% | 48% | 31% | 33.2%
CCCCNCCCCCNc1cc(OC)cc2cccnc12 | 71.1% | 76.9% | 99.3% | 91.4% | 60.1% | 95.2% | 118% | 107% | 99% | 95.9%
CCOC(=O)C1=C(N)Oc2c(sc3c(F)cccc23)C1c1ccc(O)cc1 (stereo not given) | 15.3% | 25.2% | 44.1% | 92.4% | 38.4% | 78.9% | 48.9% | 45.3% | 31.9% | 36.6%
C#CCOc1cccc(Nc2ncnc3ccc(NC(=O)C=C)cc23)c1 | 21.1% | 35.7% | 32.4% | 52.6% | 59.3% | -3.78% (active) | -6.06% (active) | 19.2% | 42.4% | 36.1%
Nc1c(C(=O)Nc2ccccc2F)sc2nc3c(cc12)CCCC3 | 13.3% | 28% | 40.7% | 74.7% | 54% | 26.6% | 58.9% | 4.6% (active) | 48.9% | 24.7%
Cn1cc(-c2nonc2-c2cn(C)c3ccccc23)c2ccccc21 | 16% | 14.2% | 17.4% | 35.5% | 56.1% | 18.7% | 45.9% | 0.348% (active) | 30.7% | 17.4%
COc1cccc(/C=C2\COc3ccc(O)c(O)c3C2=O)c1 | 12.6% | -7.52% (active) | 10.7% | -2.7% (active) | 26.9% | 86.2% | -31.1% (active) | -28.3% (active) | 20.4% | 2.6% (active)
CC(=O)Oc1ccc(C)cc1C | 102% | 102% | 110% | 102% | 105% | 106% | 114% | 111% | 109% | 108%
COc1cc(OC)c(NC(=O)c2cc3ccccc3cc2O)cc1Cl | 82.6% | 7.51% (active) | 41.5% | 89% | 41.4% | 71.6% | 1.6% (active) | 2.27% (active) | 31.1% | 14.1%
O=C(CSc1nc2sc3c(c2c(=O)n1-c1ccccc1)CCCCC3)N/N=C/c1cccc([N+](=O)[O-])c1 | 38.3% | 73.4% | 16.3% | 78% | -6.2% (active) | 80.4% | 71.1% | 10.9% | -1.34% (active) | 44%
Oc1ccc(Cl)cc1/C=N\NC(=S)N/N=C/c1cc(Cl)ccc1O | 20.2% | 29.8% | 17.6% | 69.7% | 29.6% | 58.6% | 22.2% | 12.7% | 57.9% | 14.7%
CCCCCC(/C=N\NC(=S)N/N=C/C(=C/c1ccccc1)CCCCC)=C\c1ccccc1 | 56.2% | 44.7% | 64.4% | 105% | 56.2% | 85.9% | 64.1% | 26.2% | 73.8% | 60.2%
NNc1nc(-c2cccnc2)nc2c1sc(=S)n2-c1ccccc1 | 88.3% | 106% | 92.8% | 102% | 100% | 79.6% | 97.9% | 93.1% | 112% | 102%
O=C(/C=C/c1cccc(Cl)c1)c1cccc(OCCCOc2cccc(C(=O)/C=C/c3cccc(Cl)c3)c2)c1 | 37.1% | -8.65% (active) | 98.2% | 113% | 102% | 107% | 92.7% | 102% | 105% | 99.6%
Cn1cc(-c2csc(-c3c[nH]c4ccc(Br)cc34)n2)c2ccnc(Cl)c21 | 31.6% | 51.4% | 63.8% | 114% | 53.6% | 78.1% | 65.9% | 77.4% | 68.7% | 65.6%
CNc1nnc2n(-c3ccccc3)c(=O)c3cnn(-c4ccccc4)c3n12 | 65.2% | 85.3% | 95.7% | 99.3% | 107% | 68.4% | 94.8% | 104% | 97.4% | 96.6%
Fc1cnccc1C1CC(c2ccc(N3CCNCC3)cc2)=NN1 (stereo not given) | 90.4% | 92.5% | 95.1% | 111% | 108% | 85% | 68% | 98.8% | 89.2% | 106%
C=C1C(=O)O[C@H]2[C@H]1CC/C(COC(=O)c1cc3ccccc3s1)=C\CC[C@@]1(C)O[C@@H]21 | -1.95% (active) | -25.3% (active) | -12% (active) | -57.3% (active) | -62% (active) | 85.3% | -66% (active) | -69% (active) | -17.7% (active) | 1.73% (active)

Source: PubChem BioAssay (NCI)
